Calls of active or inactive are those of the source. The calls were made as follows: active = hit-call score of the fitted dose curve at least 0.9, where 1 is the maximum; inactive = score below 0.9.
Columns and labels:
[1] = read-out: Matrix Metallopeptidase 1 (MMP1), MMP1 (gene 4312); test: BSK_hDFCGF_MMP1: BioMAP Diversity Plus: hDFCGF Assay for Matrix Metallopeptidase 1 (MMP1) Biomarker Activity (AID 2283064); details: primary human foreskin fibroblasts; actives raise or lower the signal
Outline: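 Primary human foreskin fibroblasts exposed to chemicals for 24 h; MMP1 measured by ELISA. Cytotoxicity tracked by SRB staining in parallel cultures; bidirectional fit relative to DMSO.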

[2] = read-out: Vascular cell adhesion molecule 1 (VCAM1), VCAM1 (gene 7412); test: BSK_hDFCGF_VCAM1: BioMAP Diversity Plus: hDFCGF Assay for Vascular cell adhesion molecule 1 (VCAM1) Biomarker Activity (AID 2283065); details: primary human foreskin fibroblasts; actives raise or lower the signal;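 as to AC50: VCAM-1 protein level quantified by ELISA after 24 h chemical exposure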
Outline: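 ELISA read-out of VCAM-1 on human skin fibroblasts, 24 h post-dose; gain or loss of signal fitted bidirectionally against DMSO baseline.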

[3] = read-out: Plasminogen activator inhibitor-1 (PAI1), SERPINE1 (gene 5054); test: BSK_hDFCGF_PAI1: BioMAP Diversity Plus: hDFCGF Assay for Plasminogen activator inhibitor-1 (PAI1) Biomarker Activity (AID 2283066); details: primary human foreskin fibroblasts; actives raise or lower the signal
Outline: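 PAI-1 levels, determined by ELISA, served as the endpoint in human foreskin fibroblast cultures exposed to compound for 24 h, with DMSO as baseline.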

[4] = read-out: Intercellular Adhesion Molecule 1 (ICAM1), ICAM1 (gene 3383); test: BSK_KF3CT_ICAM1: BioMAP Diversity Plus: KF3CT Assay for Intercellular Adhesion Molecule 1 (ICAM1) Biomarker Activity (AID 2283067); details: primary human keratinocytes with fibroblasts; actives raise or lower the signal
Outline: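 ELISA readout of ICAM-1; KF3CT human skin co-culture (keratinocytes + foreskin fibroblasts), 24 h post-dose; gain/loss fit vs DMSO baseline.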

[5] = read-out: Interferon-gamma inducible Protein 10 (IP10), CXCL10 (gene 3627); test: BSK_KF3CT_IP10: BioMAP Diversity Plus: KF3CT Assay for Interferon-gamma inducible Protein 10 (IP10) Biomarker Activity (AID 2283068); details: primary human keratinocytes with fibroblasts; actives raise or lower the signal
Outline: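 Signal is secreted/surface IP-10 by ELISA in a human primary skin co-culture of keratinocytes and foreskin fibroblasts, taken 24 h post-dosing; DMSO served as negative control.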

[6] = BSK_KF3CT_SRB: Viability Assessment in the BioMAP Diversity Plus: KF3CT Assay (AID 2283069); details: primary human keratinocytes with fibroblasts;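 also: total protein by sulforhodamine B staining as a cytotoxicity measure; read 24 h after compound addition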
Outline: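 Human keratinocyte and foreskin fibroblast co-culture exposed to chemical for 24 h. Total protein measured in parallel cultures by 0.1% sulforhodamine B staining after 10% TCA fixation, read at 560 nm; bidirectional fit relative to DMSO.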

[7] = read-out: Interleukin-1 alpha (IL1a), IL1A (gene 3552); test: BSK_KF3CT_IL1a: BioMAP Diversity Plus: KF3CT Assay for Interleukin-1 alpha (IL1a) Biomarker Activity (AID 2283070); details: primary human keratinocytes with fibroblasts; actives raise or lower the signal
Outline: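 Primary human keratinocyte plus foreskin fibroblast co-culture, dosed and measured at 24 h in 96-well plates. IL-1a level quantified by ELISA; bidirectional fit relative to DMSO.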

[8] = read-out: TIMP metallopeptidase inhibitor 2 (TIMP2), TIMP2 (gene 7077); test: BSK_KF3CT_TIMP2: BioMAP Diversity Plus: KF3CT Assay for TIMP metallopeptidase inhibitor 2 (TIMP2) Biomarker Activity (AID 2283071); details: primary human keratinocytes with fibroblasts; actives raise or lower the signal
Outline: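 Keratinocyte–fibroblast co-culture, 24 h exposure; TIMP-2 ELISA, DMSO-normalised bidirectional fit. Parallel SRB (0.1%, TCA-fixed, 560 nm) total-protein staining gauges cytotoxicity.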

[9] = read-out: Transforming growth factor beta 1 (TGFb1), TGFB1 (gene 7040); test: BSK_KF3CT_TGFb1: BioMAP Diversity Plus: KF3CT Assay for Transforming growth factor beta 1 (TGFb1) Biomarker Activity (AID 2283072); details: primary human keratinocytes with fibroblasts; actives raise or lower the signal
Outline: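 Signal changes in either direction, relative to DMSO, define activity here. TGF-b1 is read by ELISA from a human keratinocyte-fibroblast co-culture 24 h post-dose.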

[10] = read-out: C-C motif chemokine 2 (Homo sapiens) (UniProt P13500); test: BSK_KF3CT_MCP1: BioMAP Diversity Plus: KF3CT Assay for Monocyte Chemoattractant Protein 1 (MCP1/CCL2) Biomarker Activity (AID 2283073); details: primary human keratinocytes with fibroblasts; actives raise or lower the signal
Outline: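 KF3CT skin co-culture (keratinocytes/foreskin fibroblasts), 24 h post-dose; MCP-1 by ELISA; gain/loss of signal fit bidirectionally vs DMSO baseline.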

[11] = read-out: Matrix Metallopeptidase 9 (MMP9), MMP9 (gene 4318); test: BSK_KF3CT_MMP9: BioMAP Diversity Plus: KF3CT Assay for Matrix Metallopeptidase 9 (MMP9) Biomarker Activity (AID 2283074); details: primary human keratinocytes with fibroblasts; actives raise or lower the signal;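 as to AC50: MMP9 protein level quantified by ELISA in the co-culture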
Outline: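 Human keratinocyte and foreskin fibroblast co-culture exposed to chemicals for 24 h; MMP9 biomarker measured by ELISA, bidirectional fitting relative to DMSO; cytotoxicity tracked by SRB total protein staining in parallel cultures.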

[12] = read-out: urokinase plasminogen activator (uPA), PLAU (gene 5328); test: BSK_KF3CT_uPA: BioMAP Diversity Plus: KF3CT Assay for urokinase plasminogen activator (uPA) Biomarker Activity (AID 2283075); details: primary human keratinocytes with fibroblasts; actives raise or lower the signal
Outline: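 Primary human keratinocyte/foreskin fibroblast co-culture exposed to chemical; uPA measured by ELISA at 24 h. Bidirectional fit versus DMSO, with parallel SRB total-protein staining for cytotoxicity.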

CD40, CD40 (gene 958) = test: BSK_LPS_CD40: BioMAP Diversity Plus: LPS Assay for CD40 Biomarker Activity (AID 2283076); details: primary human HUVEC with PBMC; actives raise or lower the signal
Outline: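 ELISA readout of CD40 in HUVEC/PBMC co-culture (BSK_LPS system), 24 h post-dosing; bidirectional curve fit, DMSO baseline; parallel SRB total-protein staining for cytotoxicity.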

[13] = read-out: E-selectin (Homo sapiens) (UniProt P16581); test: BSK_LPS_Eselectin: BioMAP Diversity Plus: LPS Assay for Eselectin Biomarker Activity (AID 2283077); details: primary human HUVEC with PBMC; actives raise or lower the signal
Outline: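 ELISA readout of E-selectin, 24 h post-dose, HUVEC + PBMC co-culture (LPS system). Gain or loss of signal vs DMSO baseline, bidirectional fit.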

[14] = read-out: Interleukin-8 (IL8), CXCL8 (gene 3576); test: BSK_LPS_IL8: BioMAP Diversity Plus: LPS Assay for Interleukin-8 (IL8) Biomarker Activity (AID 2283078); details: primary human HUVEC with PBMC; actives raise or lower the signal
Outline: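 HUVEC + PBMC co-culture, LPS-activated; test chemicals dosed, IL-8 read by ELISA at 24 h. Bidirectional curve fit vs DMSO baseline (gain or loss of signal).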

[15] = BSK_LPS_SRB: Viability Assessment in the BioMAP Diversity Plus: LPS Assay (AID 2283079); details: primary human HUVEC with PBMC;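 also: total protein by sulforhodamine B absorbance as a cytotoxicity measure; measured one day after compound addition; fitted in both directions against DMSO so loss or gain of signal counts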
Outline: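 HUVEC + PBMC co-culture, LPS-stimulated; compound 24 h. 10% TCA fix, 0.1% SRB stain, A560. Bidirectional fit vs DMSO.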

[16] = read-out: Interleukin-1 alpha (IL1a), IL1A (gene 3552); test: BSK_LPS_IL1a: BioMAP Diversity Plus: LPS Assay for Interleukin-1 alpha (IL1a) Biomarker Activity (AID 2283080); details: primary human HUVEC with PBMC; actives raise or lower the signal
Outline: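 HUVEC/PBMC co-culture, LPS system; 24 h after dosing; IL-1a by ELISA; gain or loss of signal fitted bidirectionally vs DMSO baseline.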

[17] = read-out: Monocyte Chemoattractant Protein-1 (MCP1), CCL2 (gene 6347); test: BSK_LPS_MCP1: BioMAP Diversity Plus: LPS Assay for Monocyte Chemoattractant Protein-1 (MCP1) Biomarker Activity (AID 2283081); details: primary human HUVEC with PBMC; actives raise or lower the signal;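 as to AC50: secreted MCP-1 protein quantified by ELISA in culture supernatant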
Outline: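 ELISA read-out of MCP-1 after 24 h chemical dosing of a human umbilical vein endothelial cell/peripheral blood mononuclear cell co-culture stimulated with LPS. Gain or loss of signal fitted relative to DMSO controls.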

[18] = BSK_LPS_PGE2: BioMAP Diversity Plus: LPS Assay for Prostaglandin E2 (PGE2) Biomarker Activity (AID 2283082); details: primary human HUVEC with PBMC; actives raise or lower the signal
Outline: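 Endpoint derived from bidirectional curve fitting versus DMSO of ELISA-measured PGE2 in LPS-stimulated human primary vascular co-culture (HUVEC with PBMC) harvested at 24 h.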

[19] = read-out: Macrophage colony-stimulating factor (MCSF), CSF1 (gene 1435); test: BSK_LPS_MCSF: BioMAP Diversity Plus: LPS Assay for Macrophage colony-stimulating factor (MCSF) Biomarker Activity (AID 2283083); details: primary human HUVEC with PBMC; actives raise or lower the signal
Outline: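 HUVEC + PBMC co-culture (human primary), 24 h post-dose; M-CSF by ELISA; gain/loss of signal fitted bidirectionally vs DMSO baseline.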

Measured: AC50

Sequence of E-selectin (Homo sapiens) (P16581 whole entry, looked up): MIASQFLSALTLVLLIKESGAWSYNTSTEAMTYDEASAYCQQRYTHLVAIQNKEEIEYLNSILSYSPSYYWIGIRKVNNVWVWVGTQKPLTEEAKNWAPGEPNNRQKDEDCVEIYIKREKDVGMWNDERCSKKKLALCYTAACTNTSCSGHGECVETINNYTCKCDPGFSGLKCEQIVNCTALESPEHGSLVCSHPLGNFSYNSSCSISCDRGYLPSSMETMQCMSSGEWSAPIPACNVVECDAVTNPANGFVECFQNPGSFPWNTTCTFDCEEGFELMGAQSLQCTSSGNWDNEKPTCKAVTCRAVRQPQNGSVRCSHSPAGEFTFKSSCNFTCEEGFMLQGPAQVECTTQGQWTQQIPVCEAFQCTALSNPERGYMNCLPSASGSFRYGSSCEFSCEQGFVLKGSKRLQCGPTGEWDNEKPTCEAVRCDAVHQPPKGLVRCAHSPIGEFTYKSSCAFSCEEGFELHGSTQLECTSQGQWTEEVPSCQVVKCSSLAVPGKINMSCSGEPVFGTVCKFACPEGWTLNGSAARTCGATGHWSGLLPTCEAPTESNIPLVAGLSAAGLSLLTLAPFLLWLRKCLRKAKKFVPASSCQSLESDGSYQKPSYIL

O=C(O)c1ccccc1-n1cc(C(=O)O)c(=O)c2cc(Nc3c(F)cc(F)cc3Cl)c(Cl)cc21
inactive: [1] | [2] | [3] | [4] | [5] | [6] | [7] | [8] | [9] | [10] | [11] | [12] | CD40, CD40 (gene 958) | [13] | [14] | [15] | [16] | [17] | [18] | [19]

CCCCCCCCCCCCO
active: [1] 31 µM | [2] 25.8 µM | [3] 29.7 µM | [4] 32.7 µM | [5] 37.7 µM | [6] 32.8 µM | [7] 30.6 µM | [8] 30 µM | [9] 30.9 µM | [10] 35 µM | [11] 33 µM | [12] 30.4 µM | [13] 19.8 µM | [15] 30.4 µM | [16] 36.3 µM | [17] 34.8 µM | [19] 32.2 µM
inactive: CD40, CD40 (gene 958) | [14] | [18]

O=c1ccc2ccccc2o1
inactive: [1] | [2] | [3] | [4] | [5] | [6] | [7] | [8] | [9] | [10] | [11] | [12] | CD40, CD40 (gene 958) | [13] | [14] | [15] | [16] | [17] | [18] | [19]

CCCCCCCCCCCO
inactive: [1] | [2] | [3] | [4] | [5] | [6] | [7] | [8] | [9] | [10] | [11] | [12] | CD40, CD40 (gene 958) | [13] | [14] | [15] | [16] | [17] | [18] | [19]

NCc1cccc(C2CCN(C(=O)c3ccc(C#Cc4ccccc4F)o3)CC2)c1
active: [1] 11 µM | [2] 7.78 µM | [3] 7.77 µM | [4] 29.6 µM | [5] 12.4 µM | [6] 5.34 µM | [7] 12.3 µM | [8] 8.8 µM | [9] 10.4 µM | [10] 20 µM | [11] 11.3 µM | [12] 11.1 µM | CD40, CD40 (gene 958) 8.42 µM | [13] 35.6 µM | [14] 25.8 µM | [15] 15.3 µM | [16] 17.1 µM | [17] 16.1 µM | [19] 26 µM
inactive: [18]

Oc1ccccc1
inactive: [1] | [2] | [3] | [4] | [5] | [6] | [7] | [8] | [9] | [10] | [11] | [12] | CD40, CD40 (gene 958) | [13] | [14] | [15] | [16] | [17] | [18] | [19]

Cc1cn([C@H]2C[C@H](N=[N+]=[N-])[C@@H](CO)O2)c(=O)[nH]c1=O
inactive: [1] | [2] | [3] | [4] | [5] | [6] | [7] | [8] | [9] | [10] | [11] | [12] | CD40, CD40 (gene 958) | [13] | [14] | [15] | [16] | [17] | [18] | [19]

Cc1ncc(CO)c(CO)c1O
inactive: [1] | [2] | [3] | [4] | [5] | [6] | [7] | [8] | [9] | [10] | [11] | [12] | CD40, CD40 (gene 958) | [13] | [14] | [15] | [16] | [17] | [18] | [19]

O=C1O[C@H]([C@@H](O)CO)C(O)=C1O
inactive: [1] | [2] | [3] | [4] | [5] | [6] | [7] | [8] | [9] | [10] | [11] | [12] | CD40, CD40 (gene 958) | [13] | [14] | [15] | [16] | [17] | [18] | [19]

CCCCCCCCCC(=O)O
inactive: [1] | [2] | [3] | [4] | [5] | [6] | [7] | [8] | [9] | [10] | [11] | [12] | CD40, CD40 (gene 958) | [13] | [14] | [15] | [16] | [17] | [18] | [19]

Cc1cccc2ccccc12
inactive: [1] | [2] | [3] | [4] | [5] | [6] | [7] | [8] | [9] | [10] | [11] | [12] | CD40, CD40 (gene 958) | [13] | [14] | [15] | [16] | [17] | [18] | [19]
